Measured values as given in paper PMC5540273 (PLoS ONE, 2017).

Assays:
Conditions in all cases: concentration: 1 μM, replicates: in singlicate; n = 1
YANK2 = system: T1, YANK2
T1 construct: gene STK32B

YANK3 = system: T2, YANK3
T2 construct: gene STK32C

YES = system: T3, YES
T3 construct: gene YES1

YSK1 = system: T4, YSK1
T4 construct: gene STK25

YSK4 = system: T5, YSK4
T5 construct: gene MAP3K19

ZAK = system: ZAK
ZAP70 = system: ZAP70
p38-alpha = system: T6, p38-alpha
T6 construct: gene MAPK14

p38-beta = system: T7, p38-beta
T7 construct: gene MAPK11

p38-delta = system: p38-delta
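Note: KINOMEscan kinase panel screen.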

Compound	%Inh (YANK2)	%Inh (YANK3)	%Inh (YES)	%Inh (YSK1)	%Inh (YSK4)	%Inh (ZAK)	%Inh (ZAP70)	%Inh (p38-alpha)	%Inh (p38-beta)	%Inh (p38-delta)
Cn1cncc1C(=O)NC1CCN(c2ccnc(Nc3ccc(F)cc3)n2)C1 (stereo not shown) [GSK1379717]	4%	0%	12%	0%	38%	100%	43%	0%	0%	5%
CNc1nc(-c2ccc3c(N)n[nH]c3c2)cc(N2C[C@@H](C(=O)Nc3ccccc3)CC[C@H]2C)n1 [GSK2298859]	89%	32%	2%	0%	17%	0%	0%	22%	0%	0%
O=C1NC(=O)C(c2ccc(Cl)cc2)=C1Nc1ccc(O)cc1 [SB-340867]	0%	0%	0%	8%	10%	22%	0%	0%	0%	0%
Cc1c(Cn2c(C)c(C)n3c(=O)cc(N4CCOCC4)nc23)cccc1C(F)(F)F [GSK2328680]	0%	0%	7%	14%	0%	16%	0%	21%	0%	33%
Fc1ccc(-c2nc3n(c2-c2ccncc2)CCS3)cc1 [GI98581]	5%	21%	0%	0%	5%	4%	0%	98.4%	14%	14%
Cc1ccc(NC(=O)Nc2ccc(Cl)cc2)cc1-c1ccc(C(=O)Nc2ccncc2)cc1 [GSK1398472]	4%	0%	17%	15%	56%	64%	7%	72%	34%	42%
Cc1nccc(-c2c(-c3ccc(F)cc3)ncn2CCCN2CCOCC2)n1.Cl [SB-282975]	0%	5%	18%	0%	22%	28%	25%	61%	26%	0%
CN1c2ccc(-c3ccc(C(N)=O)cc3)cc2-c2[nH]ncc2S1(=O)=O	0%	0%	0%	0%	0%	5%	5%	0%	4%	38%
CC(=O)c1cccc(NC(=O)NC2CCN(c3ccnc(Nc4ccc(F)cc4)n3)C2)c1 (stereo not shown) [GSK1379710]	0%	6%	0%	0%	20%	9%	0%	30%	0%	14%
COc1ccc(Nc2nccc(N3CCC(NC(=O)C(C)c4ccc(Cl)cc4)CC3)n2)cc1 (stereo not shown) [GSK1379812]	2%	1%	0%	0%	0%	0%	0%	1%	0%	27%
COc1ccc(Nc2nccc(N3CCC(NC(=O)C(C)c4ccc(Cl)cc4)C3)n2)cc1 (stereo not shown) [GSK1379735]	7%	15%	13%	0%	0%	5%	2%	0%	24%	29%
Cc1ccc(NC(=O)c2ccc(Cl)cc2)cc1-c1ccc(C(=O)Nc2ccncc2)cc1 [GSK1398467]	10%	17%	18%	0%	40%	17%	6%	65%	29%	27%
COc1cccc(CNC(=O)NC2CCN(c3ccnc(Nc4ccc(F)cc4)n3)C2)c1 (stereo not shown) [GSK1379723]	0%	14%	8%	0%	28%	100%	0%	0%	0%	43%
O=C(Nc1n[nH]c2nc(-c3ccco3)c(Br)cc12)C1CCN(Cc2ccccc2)C1.O=C(O)[C@H](O)[C@@H](O)C(=O)O (stereo not shown) [SB-742034]	9%	0%	12%	0%	56%	0%	35%	13%	15%	7%
COC(=O)c1cccc(NC(=O)NC2CCN(c3ccnc(Nc4ccc(F)cc4)n3)C2)c1 (stereo not shown) [GSK1379725]	0%	0%	8%	0%	8%	2%	0%	0%	0%	51%
NS(=O)(=O)c1cccc(N/C=C2\C(=O)Nc3ccc(S(=O)(=O)Cc4c(Cl)cccc4Cl)cc32)c1 [GSK398099]	0%	12%	22%	0%	39%	4%	20%	0%	0%	27%

Compound	%Inh (YANK2)	%Inh (YANK3)	%Inh (YES)	%Inh (YSK1)	%Inh (YSK4)	%Inh (ZAK)	%Inh (ZAP70)	%Inh (p38-alpha)	%Inh (p38-beta)	%Inh (p38-delta)
c1ccc(-c2ccnc3[nH]ccc23)cc1 [SB-693578]	0%	8%	14%	1%	93.5%	25%	55%	3%	0%	39%
Nc1nccc(-c2c(-c3ccc(F)cc3)ncn2C2CCN(Cc3ccccc3)CC2)n1 [SB-219980]	64%	30%	0%	0%	34%	0%	21%	99.7%	18%	0%
COc1ccc2cc(-c3nc(-c4ccccc4C(C)C)[nH]c3-c3ccncc3)ccc2c1 [SB-660566]	62%	53%	25%	31%	45%	31%	0%	3%	2%	44%
CS(=O)(=O)CCNCc1nc(-c2ccc3ncnc(Nc4ccc5c(cnn5Cc5ccccc5)c4)c3c2)cs1.Cl.Cl [GW569716]	0%	0%	21%	0%	36%	0%	0%	4%	0%	18%
COC(=O)C(Cc1ccccc1)NC(=O)NC1CCN(c2ccnc(Nc3ccc(F)cc3)n2)C1 (stereo not shown) [GSK1379714]	0%	7%	0%	0%	82%	5%	7%	0%	0%	0%
O=C1NC(=O)C(c2ccc(Cl)cc2)=C1Nc1cccc(Cl)c1 [SB-317651]	0%	0%	0%	0%	0%	16%	5%	13%	0%	5%
O=c1cc(N2CCOCC2)nc2n(Cc3cccc(Cl)c3Cl)c3ccccc3n12 [GSK2299009]	0%	29%	17%	21%	3%	5%	0%	12%	1%	16%
CC[C@@H]1CO[C@H](C(=O)Nc2ccccc2)CN1c1cc(-c2ccc3c(N)n[nH]c3c2)nc(NC)n1 [GSK2376236]	77%	0%	0%	6%	1%	0%	0%	8%	0%	26%
CNCc1ccc2nc(NC(=O)c3ccc(C(C)(C)C)cc3)cn2c1	22%	3%	0%	7%	30%	3%	15%	83%	0%	0%
COc1cc2ncnc(Nc3cccc(Br)c3)c2cc1OC.Cl [GI230329]	0%	13%	3%	4%	63%	12%	0%	47%	0%	46%
COc1ccc(CSc2nnc(-c3ccc4ncsc4c3)o2)cc1C(F)(F)F	11%	0%	0%	11%	70%	0%	11%	0%	10%	0%
COc1ccc(CSc2nnc(-c3ccc4c(c3)CCO4)o2)cc1	0%	0%	0%	0%	0%	0%	0%	0%	0%	23%
CNc1cc(-c2ccc3c(N)n[nH]c3c2)nc(N)n1 [GSK2224810]	8%	0%	0%	6%	58%	0%	0%	23%	0%	38%
O=C(Nc1n[nH]c2cc(-c3ccsc3)ccc12)C1CC1 [SB-732932]	0%	20%	12%	5%	94.7%	5%	0%	16%	8%	0%
COc1ccc(Nc2nccc(-c3ccc(NC(=O)c4cc5cc(F)ccc5[nH]4)cc3)n2)cc1 [GSK1229496]	0%	0%	0%	0%	8%	6%	0%	4%	0%	43%
